Counter-ions that a name gives are not always drawn.
Columns and labels:
Assay in all cases: Euclidean distance of Cell Painting phenotypic profile (signed KS, 77 features) to DMSO centroid (dimensionless distance); 5 or 10 uM (library dependent); higher = stronger phenotypic change vs DMSO (phenoactivity)
Details in all cases: 48 h
786-O = test system: 786-O
Procedure, shortened: (§1)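 Five cancer lines, together with a healthy fibroblast line, received library compounds for 48 h at a library-dependent 10 or 5 uM and 0.1% DMSO final. Harmony then derived 77 features from confocal 20X images (9 fields/well) of the stained cells, scoring each as a signed Kolmogorov-Smirnov statistic against same-plate vehicle wells. After plate-position correction, correlation weighting and replicate averaging at the top dose, phenoactivity was taken as each profile's Euclidean distance to the median vehicle profile.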

A549 = test system: A549
Procedure, shortened: as §1

DU145 = test system: DU145
Procedure, shortened: as §1

FB = test system: FB
Procedure, shortened: as §1

HEPG2 = test system: HEPG2
Procedure, shortened: as §1

OVCAR4 = test system: OVCAR4
Procedure, shortened: as §1

Structure (SMILES)	Euclidean distance (786-O)	Euclidean distance (A549)	Euclidean distance (DU145)	Euclidean distance (FB)	Euclidean distance (HEPG2)	Euclidean distance (OVCAR4)
CCO[C@@H]1OC(=O)C[C@@H]1NC(=O)[C@@H]1CCCN1C(=O)[C@@H](NC(=O)c1ccc(N)c(Cl)c1)C(C)(C)C	0.836	1.87	2.17	1.85	1.04	1.35
CC(=O)Oc1cccc2c1C(=O)c1c(OC(C)=O)cc(C(=O)O)cc1C2=O [Diacerein]	0.962	0.94	1.19	1.22	0.429	1.51
CCC/N=C1\S/C(=C\c2ccc(OC[C@H](O)CO)c(Cl)c2)C(=O)N1c1ccccc1C [Ponesimod]	1.96	1.39	0.669	1	1.32	1.26
COc1cc(C(C)=O)ccc1OCCCN1CCC(c2noc3cc(F)ccc23)CC1 [Iloperidone]	1.83	1.43	0.93	1.43	0.503	1.87
COc1cc2nc(N3CCN(C(=O)C4CCCO4)CC3)nc(N)c2cc1OC (centres undefined) [Terazosin HCl Dihydrate]	1.02	0.591	1.34	1.07	1.69	1.43
CCCN1CCCC[C@H]1C(=O)Nc1c(C)cccc1C [Ropivacaine HCl]	0.76	0.477	0.895	0.646	0.469	1.39
CO[C@H]1C(=O)[C@]2(C)[C@@H](OC)C[C@H]3OC[C@@]3(OC(C)=O)[C@H]2[C@H](OC(=O)c2ccccc2)[C@]2(O)C[C@H](OC(=O)[C@H](O)[C@@H](NC(=O)OC(C)(C)C)c3ccccc3)C(C)=C1C2(C)C [Cabazitaxel]	3.68	3.16	3.88	2.6	1.97	2.5
CCCOc1ccc(S(=O)(=O)NCCC2CCCN2C)cc1-c1nc2c(CCC)nn(C)c2c(=O)[nH]1 (centres undefined) [Udenafil]	1.13	1.12	1.49	1.77	1.61	1.41
NS(=O)(=O)c1cc(Cl)c(Cl)c(S(N)(=O)=O)c1 [Dichlorphenamide]	0.93	0.762	0.774	0.872	0.87	1.01
CC(=O)OCC(=O)[C@@]1(O)CC[C@H]2[C@@H]3CCC4=CC(=O)C=C[C@]4(C)[C@H]3[C@@H](O)C[C@@]21C [Prednisolone Acetate]	1.1	2.13	2.13	1.96	0.76	2.1
CN1CCN(c2ccc(OC(F)(F)F)c(Nc3ncc4c(n3)-c3c(c(C(N)=O)nn3CCO)CC4)c2)CC1	2.75	4.08	3.85	3.73	2.82	3.67
O=C(O)c1cc(=O)c2c(OCC(O)COc3cccc4oc(C(=O)O)cc(=O)c34)cccc2o1 [Disodium Cromoglycate]	0.952	0.486	1.78	1.02	0.769	1.05
C=C1CCN([C@H](C)[C@](O)(Cn2cncn2)c2ccc(F)cc2F)CC1 [Efinaconazole]	0.843	0.567	0.723	0.84	0.73	0.881
C[C@H]1COC2(CCN(c3nc(=O)c4cc(C(F)(F)F)cc([N+](=O)[O-])c4s3)CC2)O1 (racemic) [BTZ043 Racemate]	1.5	0.656	1.01	1.47	0.565	0.748
CCCN[C@H]1CCc2nc(N)sc2C1 [Pramipexole dihydrochloride]	0.969	0.801	1.16	1.09	0.46	1.16
C#C[C@]1(OC(C)=O)CC[C@H]2[C@@H]3CCC4=C[C@@H](OC(C)=O)CC[C@@H]4[C@H]3CC[C@@]21C [Ethynodiol diacetate]	1.27	1.31	0.938	1.29	0.735	1.1
CCn1cc(C(=O)O)c(=O)c2cc(F)c(N3CCN(C)CC3)cc21 [Pefloxacin Mesylate Dihydrate]	1.52	1.04	0.855	0.707	0.635	1.07
NC(=O)c1cn(Cc2c(F)cccc2F)nn1 [Rufinamide]	1.34	1.42	0.931	1.23	0.473	1.4
CN(C)C(=O)c1cc2cnc(Nc3ccc(N4CCNCC4)cn3)nc2n1C1CCCC1	2.35	1.67	1.46	3.9	1.9	1.81
CO/N=C(\C(=O)N[C@@H]1C(=O)N2C(C(=O)O)=C(COC(N)=O)CS[C@H]12)c1ccco1 [Cefuroxime sodium]	0.996	0.519	0.747	0.81	1.48	1.04
O=C(/C=C/C#Cc1cccc(NS(=O)(=O)c2ccccc2)c1)NO [Oxamflatin]	3.39	3.01	2.81	4.53	2.79	3.64
CC(C(=O)O)c1ccc(C(=O)c2ccccc2)s1 (centres undefined) [Tiaprofenic acid]	1.13	0.629	0.684	0.967	0.859	0.857
Cc1nccn1CC1CCc2c(c3ccccc3n2C)C1=O (centres undefined) [Ondansetron Hydrochloride Dihydrate]	1.23	0.687	0.998	1.01	1.39	1.43
CCCCCCCCCCCCCCCCn1cc[n+](Cc2ccccc2)c1C	3.58	4.18	2.89	2.94	4.61	4.19
CC(=O)[C@]1(O)Cc2c(O)c3c(c(O)c2[C@@H](O[C@H]2C[C@H](N)[C@H](O)[C@H](C)O2)C1)C(=O)c1ccccc1C3=O [Idarubicin HCl]	5.7	4.85	4.5	4.44	5.24	6.18

Structure (SMILES)	Euclidean distance (786-O)	Euclidean distance (A549)	Euclidean distance (DU145)	Euclidean distance (FB)	Euclidean distance (HEPG2)	Euclidean distance (OVCAR4)
O=C(C=Cc1ccccc1)NC(NC(=S)Nc1ccc(Cl)cc1)C(Cl)(Cl)Cl (centres undefined)	1.51	2.16	1.33	1.53	2.23	1.08
CCOc1cc([C@@H](CS(C)(=O)=O)N2C(=O)c3cccc(NC(C)=O)c3C2=O)ccc1OC	1.2	0.481	1.78	0.934	0.783	0.611
CNC(=O)c1ccc(N2C(=S)N(c3cnc(C#N)c(C(F)(F)F)c3)C(=O)C23CCC3)cc1F	1.4	1.24	0.954	0.828	1.01	1.16
NC1CCN(c2nc3c(cc2F)c(=O)c(C(=O)O)cn3-c2ccc(F)cc2F)C1 (centres undefined) [Tosufloxacin p-Toluenesulfonate Hydrate]	0.975	1.03	0.829	1.12	0.47	1.3
COc1ccc(CC2c3cc(OC)c(OC)cc3CC[N+]2(C)CCC(=O)OCCCCCOC(=O)CC[N+]2(C)CCc3cc(OC)c(OC)cc3C2Cc2ccc(OC)c(OC)c2)cc1OC (centres undefined) [Atracurium Besylate]	1.83	0.711	1.16	0.918	1.14	1.51
O=C(Cn1cnnn1)N[C@@H]1C(=O)N2C(C(=O)O)=C(CSc3nncs3)CS[C@H]12 [Ceftezole]	1.01	0.658	0.963	1.09	0.476	0.782
CO/N=C(\C(=O)N[C@@H]1C(=O)N2C(C(=O)O)=C(CSc3nc(C)c(CC(=O)O)s3)CS[C@H]12)c1csc(N)n1 [Cefodizime Sodium]	0.755	1.08	1.48	0.804	0.792	0.754
CC1=C(C(=O)O)N2C(=O)[C@@H](NC(=O)[C@H](N)C3=CCC=CC3)[C@H]2SC1 [Cephradine monohydrate]	1.65	0.779	2.12	0.776	0.698	0.618
CN(C)CCCN1c2ccccc2Sc2ccc(Cl)cc21 [Chlorpromazine]	1.47	1.98	1.56	2.21	2.01	1.04
CCOC(=O)c1ccc(OC(=O)CCCCCNC(=N)N)cc1 [Gabexate Mesylate]	1.36	0.886	1.01	0.822	1.58	1.68
NC(=O)Cc1cccc(C(=O)c2ccccc2)c1N [Nepafenac]	1.03	1.31	2.96	1.25	1.14	0.874
Cc1[nH]nc2ccc(-c3cncc(OC[C@@H](N)Cc4ccccc4)c3)cc12	4.66	4.28	3.94	5.02	3.37	5.52
Cc1cc(S(=O)(=O)O)c2c(C)ccc(C(C)C)cc1-2 [Sodium gualenate]	1.2	0.401	0.867	1.3	1.18	1.13
C[C@]12CC[C@H](O)CC1=CC[C@@H]1[C@@H]2CC[C@]2(C)C(n3cnc4ccccc43)=CC[C@@H]12 [Galeterone]	0.604	1.11	0.901	1.35	2.1	1.04
COc1ccc(C(=O)CC(=O)c2ccc(C(C)(C)C)cc2)cc1 [Avobenzone]	1.41	0.547	0.714	1.02	0.762	0.989
CCn1cc(C(=O)O)c(=O)c2cc(F)c(N3CCNCC3)nc21 [Enoxacin Sesquihydrate]	1.35	1.38	0.79	0.738	0.516	1.19
C#CCC(Cc1cnc2nc(N)nc(N)c2n1)c1ccc(C(=O)N[C@@H](CCC(=O)O)C(=O)O)cc1 (some centres undefined) [Pralatrexate]	1.51	2.98	0.922	1.25	1.73	2.44
COc1cc(Nc2nc3ccccc3nc2NS(=O)(=O)c2ccc(NC(=O)c3ccc(C)c(OC)c3)cc2)cc(OC)c1	0.677	1.26	1.17	0.743	–	1.07
C[C@@H]1CN(CC(=O)Nc2ccc3c(c2)Cc2cccc(-c4cc(=O)cc(N5CCOCC5)o4)c2S3)C[C@H](C)O1	1.16	1.25	1.41	1.37	–	2.14
CCCCOc1c(C(=O)c2c(F)cc(C)cc2F)c[nH]c2nncc1-2	1.55	2.16	1.61	1.37	–	2.1
CCN(CC)CCOC(=O)C(c1ccccc1)c1ccccc1 [Adiphenine HCl]	1.67	0.625	0.633	1.43	–	0.992
Cc1onc(-c2ccccc2Cl)c1C(=O)N[C@@H]1C(=O)N2[C@@H]1SC(C)(C)[C@@H]2C(=O)O [Cloxacillin Sodium]	0.711	0.744	0.6	0.941	1.02	1.39
COc1cccc2c1C(=O)c1c(O)c3c(c(O)c1C2=O)C[C@@](O)(C(C)=O)C[C@@H]3O[C@H]1C[C@H](N)[C@H](O)[C@H](C)O1 [Daunorubicin HCl]	5.05	5.5	5.6	4.91	4.88	5.41
c1ccc(C2CN3CCSC3=N2)cc1 (single isomer, unassigned; (-)) [(-)-Tetramisole]	1.24	1.23	0.518	0.965	–	2.19

— the supplement of paper PMC10127200
